# Counter-ions that a name gives are not always drawn.
# Test system: Danio rerio larvae (5 dpf)
# Assay: difference in activity during first hour vs DMSO (percentage points); higher = more activity than DMSO
# Conditions: 10 µM; exposure time 6 h
# In short: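 In 96-well plates, 48 wild-type zebrafish larvae aged 5 dpf per compound received 100 µL egg water with library compound at 10 µM final for 6 h. Three hours into this, a 3-h programme of moving lines and 100 ms, 400Hz tones ran at 28.5 ℃ while plates were photographed every 6 s. Z-LaP Tracker scored the behaviours, and each is given as the compound mean minus the vehicle control mean in percentage points.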
row,SMILES,difference in activity during first hour
1,CN(C)C(=O)Oc1ccc[n+](C)c1 [Pyridostigmine (bromide)],-1.82
2,O=[N+]([O-])O[C@H]1CO[C@H]2[C@@H]1OC[C@H]2O[N+](=O)[O-] [Isosorbide Dinitrate],2.6
3,CN1[C@@H]2CC[C@H]1C[C@@H](OC(=O)C(CO)c1ccccc1)C2 (stereo partly specified) [Atropine],-10.3
4,N[C@@H]1C[C@H]1c1ccccc1 [Tranylcypromine (hydrochloride)],-15.2
5,C[C@H](N)[C@H](O)c1ccc(O)c(O)c1 [Levonordefrin],3.36
6,O=c1[nH]c2ccccc2n1C1CCN(CCCC(c2ccc(F)cc2)c2ccc(F)cc2)CC1 [Pimozide],-5.44
7,C=CCN1CC[C@]23c4c5ccc(O)c4O[C@H]2[C@@H](OCCOCCOCCOCCOCCOCCOCCOC)CC[C@@]3(O)[C@H]1C5 [Naloxegol (oxalate)],7.65
8,C[C@]12CC[C@H](O)CC1=CC[C@@H]1[C@@H]2CC[C@]2(C)C(=O)CC[C@@H]12 [Dehydroepiandrosterone],-15.8
9,Cc1cccc([C@H](C)c2c[nH]cn2)c1C [Dexmedetomidine (hydrochloride)],-24.1
10,O=P1(N(CCCl)CCCl)NCCCO1 (stereo unspecified) [Cyclophosphamide (hydrate)],2.35
11,COc1cc([C@@H]2c3cc4c(cc3[C@H](O)[C@H]3COC(=O)[C@H]23)OCO4)cc(OC)c1OC [Podophyllotoxin],-1.85
12,CC1=C[C@]23C(=O)[C@@H](C=C(CO)[C@@H](O)[C@]2(O)[C@H]1O)[C@H]1[C@@H](C[C@H]3C)C1(C)C [Ingenol],-2.63
13,O=P1(NCCCl)OCCCN1CCCl (stereo unspecified) [Ifosfamide],-5.39
14,Cn1c(CCCC(=O)O)nc2cc(N(CCCl)CCCl)ccc21 [Bendamustine (hydrochloride)],2
15,CC(C)C[C@H]1C(=O)N2CCC[C@H]2[C@]2(O)O[C@](NC(=O)[C@@H]3C[C@@H]4c5cccc6[nH]cc(c56)C[C@H]4N(C)C3)(C(C)C)C(=O)N12.CC(C)[C@@]1(NC(=O)[C@@H]2C[C@@H]3c4cccc5[nH]cc(c45)C[C@H]3N(C)C2)O[C@@]2(O)[C@@H]3CCCN3C(=O)[C@H](Cc3ccccc3)N2C1=O.CC(C)[C@H]1C(=O)N2CCC[C@H]2[C@]2(O)O[C@](NC(=O)[C@@H]3C[C@@H]4c5cccc6[nH]cc(c56)C[C@H]4N(C)C3)(C(C)C)C(=O)N12.CCC(C)[C@H]1C(=O)N2CCC[C@H]2[C@]2(O)O[C@](NC(=O)[C@@H]3C[C@@H]4c5cccc6[nH]cc(c56)C[C@H]4N(C)C3)(C(C)C)C(=O)N12 [Ergoloid (mesylates)],-1.3
16,CCN(C(C)=O)c1cccc(-c2ccnc3c(C#N)cnn23)c1 [Zaleplon],5.81
17,O=C(O[C@H]1C[N+]2(CCCOc3ccccc3)CCC1CC2)C(O)(c1cccs1)c1cccs1 [Aclidinium (bromide)],-5.04
18,CC(C)C[C@H]1C(=O)N2CCC[C@H]2[C@]2(O)O[C@](NC(=O)[C@@H]3C=C4c5cccc6[nH]c(Br)c(c56)C[C@H]4N(C)C3)(C(C)C)C(=O)N12 [Bromocriptine (mesylate)],30.9
19,CC[C@@H](C(N)=O)N1CCCC1=O [Levetiracetam],2.97
20,O=C(O)CCCc1ccc(N(CCCl)CCCl)cc1 [Chlorambucil],5.75
21,N[C@@H](Cc1ccc(N(CCCl)CCCl)cc1)C(=O)O [Melphalan],-4.46
22,C[N+]1(C)CCCC(OC(=O)C(O)(c2ccccc2)c2ccccc2)C1 (stereo unspecified) [Mepenzolate (bromide)],2.16
23,CCOC(=O)c1cncn1[C@H](C)c1ccccc1 [Etomidate],-22.2
24,COc1cc2c(cc1OC)C1CC(=O)C(CC(C)C)CN1CC2 (stereo unspecified) [Tetrabenazine],9.5
25,C#CCN(C)[C@H](C)Cc1ccccc1 [R-(-)-Deprenyl (hydrochloride)],-5.84
26,Nc1ncnc2c1ncn2CCOCP(=O)(O)O [Adefovir],19.5

# From the supplement of paper PMC10515830
